Inconclusive results are not listed. Where a call stands in place of a potency, no number is given. Active and inactive are the calls of the source. Unless noted, the call rests on the fitted dose curve.
What was measured:
[1] = Nuclear factor erythroid 2-related factor 2/antioxidant responsive element (Nrf2/ARE) small molecule agonists: qHTS cell viability counter screen in human keratinocytes (AID 1919968; active means well fitted curve in the direction sought with a large enough effect in the repeat runs; an effect the other way counts as inactive or inconclusive; further: nearly all actives have a fitted effect of over 55% in size)
Procedure, shortened: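 Fluorescence read-out from CellTiter-Fluor after 1 h at 37 C. Wells held HaCaT-derived ARE-luciferase reporter cells (1,500/well) treated 23 h with DMSO-dissolved compounds. Run in the same wells as the luciferase agonist read.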

[2] = Nuclear factor erythroid 2-related factor 2/antioxidant responsive element (Nrf2/ARE) small molecule agonists: luciferase reporter gene qHTS assay in human keratinocytes (AID 1919969); further: nearly all actives have a fitted effect of over 35% in size
[3] = molecular target: Gonadotropin-releasing hormone receptor (Homo sapiens) (UniProt P30968); experiment: Human gonadotropin-releasing hormone receptor (GnRHR) small molecule agonists, calcium flux assay in GnRHR-HEK293 cells (AID 1920063); further: nearly all actives have a fitted effect of over 35% in size
Procedure, shortened: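 Calcium-dye fluorescence, Ex/Em=480/540, recorded every 1 sec over 3 min after compound addition to GnRHR-HEK293 cells. Cells had been seeded 18 hours earlier and dye-loaded for 1 hour at 37 C. Fifteen concentrations, triplicates.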

[4] = molecular target: KiSS-1 receptor (Homo sapiens) (UniProt Q969F8); experiment: Human kisspeptin (KISS1R) small molecule agonists, calcium flux assay in KISS1R-HEK293 cells (AID 1920064; active means well fitted curve in the direction sought with a large enough effect in the repeat runs; an effect the other way counts as inactive or inconclusive)
Procedure, shortened: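 Calcium flux read-out: kinetic fluorescence at Ex/Em=480/540, 1 s intervals over 3 min, after pin-tool compound addition to dye-loaded KISS1R-HEK293 cells. Fifteen concentrations, triplicates.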

[5] = G protein-coupled receptor (GPCR) small molecule agonists, calcium flux assay: HEK293 wild type cell line counter screen (AID 1920065)
Procedure, shortened: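 Agonist mode; 18 h seeding at 37 C, 1 h dye load at 37 C; compounds pinned from DMSO, ATP as positive control; kinetic fluorescence 480/540 nm, 3 min, 1 s reads; 15 concentrations, triplicate.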

[6] = p53 small molecule agonists, cell-based qHTS assay with human liver microsomes (AID 1963577);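 further: p53 response element beta-lactamase reporter cells with liver microsomes plus NADPH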
Procedure, shortened: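 p53RE-bla cells; 5 h settle, 37 C/5% CO2; cpd + HLM 0.5 mg/mL + NADPH 0.5 mg/mL (final); 16 h 37 C; LiveBLAzer 2 h RT dark; fluorescence readout.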

[7] = p53 small molecule agonists, cell-based qHTS assay with rat liver microsomes (AID 1963578)
Procedure, shortened: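 Rat liver microsome activation: microsomes 0.5 mg/mL, NADPH 0.5 mg/mL final; p53RE-bla cells, 16 h 37 C; LiveBLAzer readout, 2 h RT dark.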

[8] = p53 small molecule agonists, cell-based qHTS assay with human liver microsomes: qHTS cell viability counter screen (AID 1963579); further: nearly all actives have a fitted effect of over 45% in size
Procedure, shortened: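 Luminescent CellTiter-Glo read-out, 30 min at room temperature, gauged cytotoxicity in p53RE-bla cells exposed 16 h at 37 C to DMSO-dissolved compounds with metabolic activation by human liver microsomes and NADPH, each 0.5 mg/mL final.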

[9] = p53 small molecule agonists, cell-based qHTS assay with rat liver microsomes: qHTS cell viability counter screen (AID 1963580); further: nearly all actives have a fitted effect of over 45% in size
Procedure, shortened: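 After the beta-lactamase ratio was read, CellTiter-Glo was added to the same wells and luminescence measured at 30 min; cells had been treated 16 h at 37 C with compounds, rat liver microsomes and NADPH (0.5 mg/mL final each).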

[10] = p53 small molecule agonists, cell-based qHTS assay: qHTS cell viability counter screen (AID 1963581); further: nearly all actives have a fitted effect of over 45% in size
Procedure, shortened: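 Cytotoxicity read-out: ATP-based luminescence (CellTiter-Glo, 30 min RT) measured in the same wells as the p53 reporter assay, HCT-116 p53RE-bla cells, 16 h compound exposure at 37 C.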

[11] = p53 small molecule agonists, cell-based qHTS assay (AID 1963582; active means well fitted activation curve with a large enough effect in the signal ratio in the repeat runs, not every such curve was filed as active; the % refers to the signal ratio)
Procedure, shortened: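 Fluorescence intensity read-out of a beta-lactamase reporter under a p53 response element. Cells were exposed to DMSO-dissolved compounds for 16 h at 37 C, then developed with FRET substrate for 2 h at RT.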

[12] = molecular target: 5-hydroxytryptamine receptor 2A (Homo sapiens) (UniProt P28223); experiment: 5-hydroxytryptamine receptor 2A (HTR2A) small molecule antagonists, cell-based qHTS assay (AID 1963586); further: nearly all actives have a fitted effect of over 45% in size
Procedure, shortened: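 CHO cells stably expressing human HTR2A were plated for 18 h at 37 C, then loaded with calcium dye for 1 h. Compounds were preincubated 5 min at room temperature before DOI (4 nM solution) was added. Kinetic fluorescence was read for 3 min.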

[13] = molecular target: 5-hydroxytryptamine receptor 2A (Homo sapiens) (UniProt P28223); experiment: 5-hydroxytryptamine receptor 2A (HTR2A) small molecule agonists, cell-based qHTS assay (AID 1963587); further: nearly all actives have a fitted effect of over 30% in size
Procedure, shortened: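 CHO cells stably expressing human HTR2A, plated 18 h, loaded with calcium dye 1 h at 37 C. Agonist mode: compounds added and intracellular calcium fluorescence recorded kinetically for 2 min at 1 sec intervals.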

[14] = molecular target: Muscarinic acetylcholine receptor M1 (Homo sapiens) (UniProt P11229); experiment: Cholinergic receptor muscarinic 1 (CHRM1) small molecule antagonists, cell-based qHTS assay (AID 1963588); further: nearly all actives have a fitted effect of over 40% in size; further: potency means the concentration at half of the fitted maximal effect
Procedure, shortened: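 Compounds were tested at 15 concentrations in three independent runs. Dye-loaded CHRM1-CHO cells were exposed 5 min at room temperature before stimulation by acetylcholine added at 50nM. Intracellular calcium was read kinetically on FDSS for 3 min.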

[15] = molecular target: Muscarinic acetylcholine receptor M1 (Homo sapiens) (UniProt P11229); experiment: Cholinergic receptor muscarinic 1 (CHRM1) small molecule agonists, cell-based qHTS assay (AID 1963589); further: nearly all actives have a fitted effect of over 35% in size
Procedure, shortened: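 Calcium flux read-out: kinetic fluorescence at 1 sec intervals after pin-tool compound addition to dye-loaded CHRM1-CHO cells (human M1). Agonist mode; 15 concentrations tested in triplicate independent runs.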

[16] = cAMP Responsive Elements (CRE) small molecule agonists, cell-based qHTS assay (AID 1963590)
Procedure, shortened: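 Beta-lactamase reporter readout: LiveBLAzer B/G FRET substrate, 2 h at room temperature, added after 3 h compound treatment of CRE-bla HEK 293T cells at 37 C/5% CO2.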

[17] = cAMP Responsive Elements (CRE) small molecule antagonists, cell-based qHTS assay (AID 1963591; active means well fitted inhibition curve with a large enough effect in the signal ratio in the repeat runs, not every such curve was filed as active; the % refers to the signal ratio)
Procedure, shortened: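 HEK293T CRE-bla; 18 h preincubation; compound pin-transfer; NKH477 0.25 uM final, 3 h, 37 C; LiveBLAzer FRET substrate 2 h RT.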

[18] = molecular target: Beta-2 adrenergic receptor (Homo sapiens) (UniProt P07550); experiment: Adrenergic beta2 receptor (ADRB2) small molecule antagonists, cell-based qHTS assay (AID 1963592); further: series mostly up to about 92 µM; nearly all actives have a fitted effect of over 50% in size
Procedure, shortened: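 Assay format: CHO-ADRB2 cells, 18-20hr seeding at 37C/5% CO2, then compound plus 1nM isoproterenol agonist mix for 0.5hr RT. Homogeneous time-resolved fluorescence cAMP detection after 1hr, expressed as 665/615 nm ratio.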

[19] = molecular target: D(2) dopamine receptor (Homo sapiens) (UniProt P14416); experiment: Dopamine D2 receptor (DRD2) small molecule agonists, cell-based qHTS assay (AID 1963594); further: nearly all actives have a fitted effect of over 35% in size
Procedure, shortened: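 HEK293 cells stably expressing human DRD2, pre-treated with PDE inhibitor Ro20-1724 (0.1 mM final) and compound 10 min at room temperature, then stimulated with NKH477 (200nM […]) for 30 min. cAMP read by HTRF (665/620 nm).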

[20] = molecular target: D(2) dopamine receptor (Homo sapiens) (UniProt P14416); experiment: Dopamine D2 receptor (DRD2) small molecule antagonists, cell-based qHTS assay (AID 1963595; active means well fitted inhibition curve with a large enough effect in the signal ratio in the repeat runs, with a control signal flat; the % refers to the signal ratio)
Procedure, shortened: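 Human DRD2 antagonist qHTS measuring cAMP by HTRF. The cells are exposed to compound for 10 min, then to NKH477 (200 nM) and quinpirole (12 nM) for 30 min at RT, with Ro20-1724 (0.1 mM) present throughout.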

Muscarinic acetylcholine receptor M1 (Homo sapiens), sequence (P11229 whole entry, looked up): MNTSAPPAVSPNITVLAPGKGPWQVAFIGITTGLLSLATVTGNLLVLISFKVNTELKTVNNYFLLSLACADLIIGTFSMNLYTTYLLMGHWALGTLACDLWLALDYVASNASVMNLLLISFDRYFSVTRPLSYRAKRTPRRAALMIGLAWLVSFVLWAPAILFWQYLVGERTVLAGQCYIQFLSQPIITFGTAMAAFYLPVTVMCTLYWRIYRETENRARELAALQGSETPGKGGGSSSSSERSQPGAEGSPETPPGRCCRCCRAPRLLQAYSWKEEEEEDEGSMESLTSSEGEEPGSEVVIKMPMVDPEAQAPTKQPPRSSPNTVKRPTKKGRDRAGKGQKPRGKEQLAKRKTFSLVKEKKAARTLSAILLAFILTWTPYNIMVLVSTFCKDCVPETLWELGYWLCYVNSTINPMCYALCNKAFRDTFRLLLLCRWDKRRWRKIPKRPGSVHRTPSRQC
Beta-2 adrenergic receptor (Homo sapiens), sequence (P07550 whole entry, looked up): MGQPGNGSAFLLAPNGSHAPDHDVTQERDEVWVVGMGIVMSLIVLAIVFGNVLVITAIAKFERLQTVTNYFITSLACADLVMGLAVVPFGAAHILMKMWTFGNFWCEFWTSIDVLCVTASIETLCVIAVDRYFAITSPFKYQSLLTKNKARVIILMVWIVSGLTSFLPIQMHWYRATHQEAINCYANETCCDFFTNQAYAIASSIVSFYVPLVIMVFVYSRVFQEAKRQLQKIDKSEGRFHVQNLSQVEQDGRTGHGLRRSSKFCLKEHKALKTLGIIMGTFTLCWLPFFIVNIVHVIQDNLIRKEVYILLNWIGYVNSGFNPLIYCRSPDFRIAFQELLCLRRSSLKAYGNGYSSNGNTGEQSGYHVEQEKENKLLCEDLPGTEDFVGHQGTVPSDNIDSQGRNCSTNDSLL
5-hydroxytryptamine receptor 2A (Homo sapiens), sequence (P28223 whole entry, looked up): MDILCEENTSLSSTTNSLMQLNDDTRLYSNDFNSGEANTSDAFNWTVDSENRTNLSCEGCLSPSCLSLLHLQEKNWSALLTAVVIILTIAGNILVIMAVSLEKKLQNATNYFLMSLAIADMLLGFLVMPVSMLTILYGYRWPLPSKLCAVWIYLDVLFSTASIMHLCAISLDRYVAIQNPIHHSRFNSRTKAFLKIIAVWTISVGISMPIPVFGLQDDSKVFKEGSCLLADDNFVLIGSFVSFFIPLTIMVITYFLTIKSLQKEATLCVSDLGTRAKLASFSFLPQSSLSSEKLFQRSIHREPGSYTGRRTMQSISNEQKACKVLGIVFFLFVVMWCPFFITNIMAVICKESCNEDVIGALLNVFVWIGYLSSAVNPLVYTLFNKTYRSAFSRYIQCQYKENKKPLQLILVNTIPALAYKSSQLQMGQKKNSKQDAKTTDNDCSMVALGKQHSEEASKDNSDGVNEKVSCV
Gonadotropin-releasing hormone receptor (Homo sapiens), sequence (P30968 whole entry, looked up): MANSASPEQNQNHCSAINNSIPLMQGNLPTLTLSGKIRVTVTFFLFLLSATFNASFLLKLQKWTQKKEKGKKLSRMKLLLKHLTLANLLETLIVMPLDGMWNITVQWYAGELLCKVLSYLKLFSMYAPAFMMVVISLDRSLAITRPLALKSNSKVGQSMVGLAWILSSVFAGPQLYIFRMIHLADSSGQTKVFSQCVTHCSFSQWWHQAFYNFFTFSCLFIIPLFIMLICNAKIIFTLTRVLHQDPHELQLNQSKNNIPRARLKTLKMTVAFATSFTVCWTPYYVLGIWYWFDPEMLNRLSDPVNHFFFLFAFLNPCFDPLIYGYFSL
KiSS-1 receptor (Homo sapiens), sequence (Q969F8 whole entry, looked up): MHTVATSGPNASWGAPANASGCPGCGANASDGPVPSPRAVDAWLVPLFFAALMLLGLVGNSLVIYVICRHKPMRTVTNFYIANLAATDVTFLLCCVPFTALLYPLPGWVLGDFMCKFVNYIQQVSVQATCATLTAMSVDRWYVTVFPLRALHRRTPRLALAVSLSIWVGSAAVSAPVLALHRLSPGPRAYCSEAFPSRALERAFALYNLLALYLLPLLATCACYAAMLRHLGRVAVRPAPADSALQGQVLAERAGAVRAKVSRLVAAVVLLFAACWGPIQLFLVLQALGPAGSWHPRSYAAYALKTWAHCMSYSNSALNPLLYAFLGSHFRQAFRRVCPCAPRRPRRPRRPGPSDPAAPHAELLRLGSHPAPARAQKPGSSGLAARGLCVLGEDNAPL
D(2) dopamine receptor (Homo sapiens), sequence (P14416 whole entry, looked up): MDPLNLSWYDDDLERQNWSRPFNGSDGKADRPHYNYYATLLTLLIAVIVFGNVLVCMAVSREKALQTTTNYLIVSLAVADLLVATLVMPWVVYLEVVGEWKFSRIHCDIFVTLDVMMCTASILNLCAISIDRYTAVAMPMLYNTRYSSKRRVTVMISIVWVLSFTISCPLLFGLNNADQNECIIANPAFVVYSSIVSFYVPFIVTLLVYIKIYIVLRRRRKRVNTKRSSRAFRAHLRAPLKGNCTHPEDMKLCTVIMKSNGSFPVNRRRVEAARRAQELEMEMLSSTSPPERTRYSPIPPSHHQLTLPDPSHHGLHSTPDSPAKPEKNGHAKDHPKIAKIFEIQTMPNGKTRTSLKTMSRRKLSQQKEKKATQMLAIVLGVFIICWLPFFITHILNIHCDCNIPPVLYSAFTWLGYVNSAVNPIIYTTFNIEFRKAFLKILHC

Row | SMILES | Potency [1] | Potency [2] | Potency [3] | Potency [4] | Potency [5] | Potency [6] | Potency [7] | Potency [8] | Potency [9] | Potency [10] | Potency [11] | Potency [12] | Potency [13] | Potency [14] | Potency [15] | Potency [16] | Potency [17] | Potency [18] | Potency [19] | Potency [20]
1 | CCCCOC(=O)c1ccccc1C(=O)OCCCC | inactive | inactive | inactive | inactive | inactive | inactive | inactive | inactive | inactive | inactive | inactive | inactive | inactive | inactive | inactive | inactive | inactive | inactive | inactive | inactive
2 | CC(=O)C(C)(C)C | inactive | inactive | inactive | inactive | inactive | inactive | inactive | inactive | inactive | inactive | inactive | inactive | inactive | inactive | inactive | inactive | inactive | inactive | inactive | inactive
3 | CCCCC(CC)CO[N+](=O)[O-] (stereo not drawn) | inactive | inactive | inactive | inactive | inactive | inactive | inactive | inactive | inactive | inactive | inactive | inactive | inactive | inactive | inactive | inactive | inactive | inactive | inactive | 
4 | COc1cc(OC)nc(Sc2cccc(Cl)c2C(=O)O)n1 | inactive | inactive | inactive | inactive | inactive | inactive | inactive | inactive | inactive | inactive | inactive | inactive | inactive | inactive | inactive | inactive | inactive | inactive | inactive | inactive
5 | CC(C)=CCN1CC[C@@]2(C)c3cc(O)ccc3C[C@@H]1[C@@H]2C | inactive | inactive | inactive | inactive | inactive | inactive | inactive | inactive | inactive | inactive | inactive | inactive | inactive | 9.28 µM (active) | inactive | inactive | inactive | inactive | inactive | inactive
6 | Cc1cnc(C2=NC(C)(C(C)C)C(=O)N2)c(C(=O)O)c1 (stereo not drawn) | inactive | inactive | inactive | inactive | inactive | inactive | inactive | inactive | inactive | inactive | inactive | inactive | inactive | inactive | inactive | inactive | inactive | inactive | inactive | 
7 | CCCCN=C=O | inactive | inactive | inactive | inactive | inactive | inactive | inactive | inactive | inactive | inactive | inactive | inactive | inactive | inactive | inactive | inactive | inactive | inactive | inactive | inactive
8 | CCCCC(CC)C(=O)Cl (stereo not drawn) | inactive | inactive | inactive | inactive | inactive | inactive | inactive | inactive | inactive | inactive | inactive | inactive | inactive | inactive | inactive | inactive | inactive | inactive | inactive | 
9 | CN(N=O)C(N)=O | inactive | inactive | inactive | inactive | inactive | inactive | inactive | inactive | inactive | inactive | inactive | inactive | inactive | inactive | inactive | inactive | inactive | inactive | inactive | 
10 | Clc1ccc(C(Cl)(Cl)Cl)c(Cl)c1 | inactive | inactive | inactive | inactive | inactive | inactive | inactive | inactive | inactive | inactive | inactive | inactive | inactive | inactive | inactive | inactive | inactive | inactive |  | 
11 | CCNc1nc(NC(C)C)nc(OC)n1 | inactive | inactive | inactive | inactive | inactive | inactive | inactive | inactive | inactive | inactive | inactive | inactive | inactive | inactive | inactive | inactive | inactive | inactive | inactive | inactive
12 | CN(C)[C@@H]1C(=O)C(C(N)=O)=C(O)[C@@]2(O)C(=O)C3=C(O)c4c(O)cccc4[C@@](C)(O)[C@H]3C[C@@H]12 | inactive | inactive | inactive | inactive | inactive | inactive | inactive | inactive | inactive | inactive | inactive | inactive | inactive | inactive | inactive | inactive | inactive | inactive | inactive | 
13 | CN(C)c1ccccc1 | inactive | inactive | inactive | inactive | inactive | inactive | inactive | inactive | inactive | inactive | inactive | inactive | inactive | inactive | inactive | inactive | inactive | inactive |  | 
14 | CCNc1nc(Cl)nc(NCC)n1 | inactive | inactive | inactive | inactive | inactive | inactive | inactive | inactive | inactive | inactive | inactive | inactive | inactive | inactive | inactive | inactive | inactive | inactive | inactive | 
15 | Cc1cccc(N)c1 | inactive | inactive | inactive | inactive | inactive | inactive | inactive | inactive | inactive | inactive | inactive | inactive | inactive | inactive | inactive | inactive | inactive | inactive |  | 
